Test results: article PMC4336329 (PLoS ONE, 2015)
Out of some 310,000 compounds screened, about 14,000 (4.5%) showed an effect of 50% or more. Effects have a minus sign here. The list comes from a sample in which strong results are over-represented; it also holds similar structures and randomly drawn compounds.

target: human ether-à-go-go-related gene (hERG) potassium channel (human, UniProt Q12809); test: primary screen, population patch clamp on CHO cells stably expressing hERG; higher = less effect of the substance
Sequence (Q12809 whole entry, looked up): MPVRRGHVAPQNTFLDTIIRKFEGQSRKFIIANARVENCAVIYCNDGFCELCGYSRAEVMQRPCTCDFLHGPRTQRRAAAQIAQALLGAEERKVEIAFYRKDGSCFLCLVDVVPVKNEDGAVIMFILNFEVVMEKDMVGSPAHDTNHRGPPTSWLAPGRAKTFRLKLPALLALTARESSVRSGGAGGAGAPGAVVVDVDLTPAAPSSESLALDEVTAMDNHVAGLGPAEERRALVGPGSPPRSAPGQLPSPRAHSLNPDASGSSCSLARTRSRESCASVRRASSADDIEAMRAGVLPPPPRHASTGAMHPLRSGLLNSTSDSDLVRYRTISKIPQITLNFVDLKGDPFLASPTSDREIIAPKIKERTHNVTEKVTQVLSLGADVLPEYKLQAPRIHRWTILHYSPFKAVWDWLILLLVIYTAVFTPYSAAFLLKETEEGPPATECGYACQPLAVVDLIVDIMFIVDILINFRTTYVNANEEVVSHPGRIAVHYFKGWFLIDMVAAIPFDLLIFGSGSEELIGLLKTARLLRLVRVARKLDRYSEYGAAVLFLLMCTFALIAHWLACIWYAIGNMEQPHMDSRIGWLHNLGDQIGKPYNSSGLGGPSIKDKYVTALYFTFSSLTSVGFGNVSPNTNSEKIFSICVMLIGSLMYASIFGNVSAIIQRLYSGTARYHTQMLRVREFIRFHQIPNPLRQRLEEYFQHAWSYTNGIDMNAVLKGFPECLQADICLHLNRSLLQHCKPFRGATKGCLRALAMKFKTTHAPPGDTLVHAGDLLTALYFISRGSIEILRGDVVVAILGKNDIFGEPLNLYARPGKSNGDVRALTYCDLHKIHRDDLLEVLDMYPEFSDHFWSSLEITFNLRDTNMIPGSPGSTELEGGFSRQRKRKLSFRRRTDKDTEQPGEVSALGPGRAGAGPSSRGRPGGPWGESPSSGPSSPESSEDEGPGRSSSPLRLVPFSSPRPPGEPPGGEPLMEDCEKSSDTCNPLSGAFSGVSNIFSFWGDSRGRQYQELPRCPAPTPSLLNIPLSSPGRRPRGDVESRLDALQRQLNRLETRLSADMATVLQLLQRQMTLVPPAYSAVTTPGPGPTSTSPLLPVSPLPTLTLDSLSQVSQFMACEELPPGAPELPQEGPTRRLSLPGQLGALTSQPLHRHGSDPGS
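Note: peak tail current of the secondary pulse compared with the same well before compound.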

| Structure (SMILES) | hERG current change (%, negative = inhibition) at 10uM [%] |
| --- | --- |
| CCc1cccc(OC2OC(CO)C(O)C(O)C2NC(C)=O)c1 (stereo not drawn) | 0.684 |
| CCN1CCCC1CNC(=O)C(=O)Nc1ccccc1OC (stereo not drawn) | -15 |
| CS(=O)(=O)Nc1cccc(-c2cnc3ccccc3n2)c1 | -70.4 |
| CC1CCCN(CCCOc2ccc(Cl)cc2Br)C1.O=C(O)C(=O)O (stereo not drawn) | -70.5 |
| O=C(CC1C(=O)NCCN1Cc1ccoc1)NCc1cccc(OC(F)(F)F)c1 (stereo not drawn) | 1.19 |
| Cc1c(C(=O)N(C)CCC#N)oc2ccc(S(=O)(=O)N3CCOCC3)cc12 | 10.1 |
| Cc1cc(C(=O)Nc2nccs2)c2cc(F)ccc2n1 | 7.7 |
| O=C(c1cc(-c2ccncc2)nc2ccccc12)N1CCN(c2ccccc2O)CC1 | -64.3 |
| CCC(C)(C)n1nnnc1C(C(C)C)N1CCN(C)CC1.Cl (stereo not drawn) | 6.63 |
| COc1cc(C(=O)N/N=C/c2coc3ccc(Cl)cc3c2=O)ccc1O | 14.2 |
| Cc1ccc(C(=O)NC(=S)NCCN2CCOCC2)cc1 | 23.3 |
| CCN(C(=O)COC(=O)c1cccnc1Nc1ccccc1F)C1CCS(=O)(=O)C1 (stereo not drawn) | -9.99 |
| COC(=O)c1[nH]c2ccc(C)cc2c1NC(=O)CN1CCN(C(=O)c2ccccc2)CC1.Cl | -52.1 |
| CCCCN(C(=O)c1cc(OC)c(OC)c(OC)c1)C1=CC2CCC(C1)N2C.Cl (stereo not drawn) | -20.2 |
| O=C(CSc1nnc(-c2ccco2)n1Cc1ccccc1)c1ccccc1 | -18.4 |
| Cn1ccnc1C1CCCCN1Cc1nc(-c2ccc(Cl)cc2)no1 (stereo not drawn) | -23.1 |
| CN=C1C=C/C(=N/N=c2\ccn(O)cc2C)C=C1C | -32.6 |
| CC(=O)Nc1ccc(S(=O)(=O)NNC(=O)c2ccc(S(=O)(=O)N3CCCCC3)cc2)cc1 | 6.41 |
| COc1ccccc1C(CC(N)=O)c1ccco1 (stereo not drawn) | 10.1 |
| CCOc1ccc(-c2nnc(-c3cccs3)o2)cc1OCC | 1.32 |
| CC1(C)CC(=O)C(C=NCC2CCN(C(=S)Nc3cccc(Cl)c3)CC2)=C(O)C1 | -62.4 |
| O=[N+]([O-])c1ccccc1S(=O)(=O)Oc1ccc(/C=N/n2cnnc2)cc1 | -40.6 |

| Structure (SMILES) | hERG current change (%, negative = inhibition) at 10uM [%] |
| --- | --- |
| Cc1c(CN2CCC(CO)(CCOc3ccccc3)CC2)[nH]c2c(Cl)cccc12 | -60.5 |
| COc1ccc(S(=O)(=O)N2CCN(c3ccc4nnc(-c5ccccc5)n4n3)CC2)cc1 | -66.4 |
| CN1CCN(CC(=O)N/N=C\c2c[nH]c3ccccc23)CC1 | 16.2 |
| CCn1cc(C(=O)NCc2cccc(F)c2)c(=O)c2cc(F)c(N3CCN(C(=O)c4ccco4)CC3)cc21 | -21 |
| CN1CCN(C(=O)/C=C/c2ccc(C#N)cc2)CC1 | -54.3 |
| O=C(CCN1CCCCCC1)Nc1ccc2c(c1)OCCO2.O=C(O)C(=O)O | -1.98 |
| CC(=O)c1ccccc1NS(=O)(=O)c1ccc2c(c1)CC(=O)N2 | 2.66 |
| Cc1c(CCOC(=O)c2cc([N+](=O)[O-])cc([N+](=O)[O-])c2)sc[n+]1CC(=O)c1ccc(Br)cc1.[Br-] | -40.7 |
| CCC(Oc1ccccc1)C(=O)Nc1ccc(C)c(S(=O)(=O)N2CCOCC2)c1 (stereo not drawn) | -18 |
| COc1ccc(C(O)C(C)NC(C)C(O)c2ccc(OC)cc2)cc1 (stereo not drawn) | 4.3 |
| Cc1ccc(C(C(=O)NC2CCCCC2)N(Cc2ccco2)C(=O)C2COc3ccccc3O2)o1 (stereo not drawn) | -6.27 |
| CC1CCN(S(=O)(=O)c2ccc3ncn(CC(=O)N(C)C4CCCCC4)c(=O)c3c2)CC1 | -22.2 |
| CCC(C)NC(=O)CCc1nc2ccccc2n1-c1ccccc1 (stereo not drawn) | 2.77 |
| Cc1ccc(Cl)cc1NS(=O)(=O)c1ccc2oc(=O)ccc2c1 | -25.7 |
| CCCCc1cc(=O)oc2cc(OCC(=O)N[C@@H](Cc3ccccc3)C(=O)O)ccc12 | 6.13 |
| CCCn1c(N)c(C(=O)CSc2nnc(Cc3ccccc3)o2)c(=O)n(C)c1=O | -0.939 |
| CCOc1cc(Cl)c(S(=O)(=O)NCCCn2ccnc2)cc1Cl | -48.9 |
| O=C(NCc1ccccc1)N1CCC(CO)(Cc2cccc(F)c2)CC1 | -12.8 |
| CCc1ccccc1NC(=O)CN1CCN(C(=O)c2cccc(-n3cnnn3)c2)CC1 | -65 |
| Cc1ccc(S(=O)(=O)N2CCC(C(=O)NCCC3=CCCCC3)CC2)cc1C | -11.6 |
| Cc1cc(C(=O)N2CCC(Cc3ccccc3)CC2)ccc1[N+](=O)[O-] | -38.5 |
| COc1ccc(NC(=S)NCCCN2CCCC2)cc1 | 5.95 |

| Structure (SMILES) | hERG current change (%, negative = inhibition) at 10uM [%] |
| --- | --- |
| OCC1(Cc2ccccc2F)CCCN(Cc2c(F)ccc(F)c2F)C1 (stereo not drawn) | -55.5 |
| Cc1ccc(OCCSc2nnc(NC(=O)c3ccco3)s2)cc1 | -1.66 |
| CSc1ccc(/C=C(/NC(=O)c2ccc(C)cc2)C(=O)Nc2cccc(F)c2)cc1 | 6.66 |
| Nc1nnc(SCC(=O)Nc2ccccc2N2CCOCC2)s1 | 3.88 |
| O=C(Nc1ccc(S(=O)(=O)Nc2ncccn2)cc1)c1cccc(Br)c1 | 16.5 |
| COc1ccc2c(c1)C=C(CN1CCC(CO)(CCc3ccccc3)CC1)CO2 | -77.1 |
| O=C(NCCCNC(=O)c1ccc(Cl)cc1Cl)c1ccccn1 | -2.08 |
| Cc1ccc(SCc2ccc(C(=O)N3CCCC3)cc2)cc1 | -30.1 |
| CC(C)(C)C(=O)N1CCN(c2ccnc3cc(Cl)ccc23)CC1 | -73.9 |
| CC1=C/C(=N\NC(=S)NCCc2ccccc2)CC(C)(C)C1 | -4.83 |
| O=C(CCNC(=O)C1CCN(S(=O)(=O)c2ccc(F)cc2)CC1)NCc1ccccc1 | 2.4 |
| CC1=C(C(N)=O)C(c2ccccc2)n2nc(-c3ccncc3)nc2N1 (stereo not drawn) | 11.2 |
| COc1cccc(OCc2cc(C(=O)N(C)Cc3nc4ccccc4[nH]3)no2)c1 | -37.1 |
| Cc1ccsc1C(=O)NC1CCCN(Cc2ccc(Cl)cc2)C1 (stereo not drawn) | -56.2 |
| O=[N+]([O-])c1ccc(N2CCOCC2)cn1 | 15.4 |
| COC(=O)C1=C(c2ccc(F)cc2OCc2ccccc2)C[C@@H]2CC[C@H]1N2C(=O)NCC1CC1 | -51.5 |
| Cc1ccc(-c2cc(C(=O)N3CCN(c4ccccc4O)CC3)c3ccccc3n2)cc1 | -1.9 |
| CN(CC(=O)Nc1ccc(N2CCOCC2)cc1)C(=O)c1cc(F)c(F)cc1Cl | -38.3 |
| CCOC(=O)c1cc(-c2ccc(C)cc2)n(CCC(=O)NCCCOC)c1C | -11.5 |
| CN(Cc1ccc(-n2cccn2)cc1)Cc1nc(-c2cnccn2)no1 | -58.2 |
| O=S(=O)(c1ccccc1)c1nc(-c2ccco2)oc1NCCCn1ccnc1 | -65.6 |
| O=C(NCC1CCCO1)c1cc(-c2ccncc2)nc2ccc(S(=O)(=O)N3CCOCC3)cc12 (stereo not drawn) | -24.5 |

| Structure (SMILES) | hERG current change (%, negative = inhibition) at 10uM [%] |
| --- | --- |
| Cc1cc(-c2ccc(Cl)cc2)n2nc(C)cc2n1 | 4.45 |
| Cc1cc(C)nc(N2CCC(C(=O)NCc3ccccc3)CC2)n1 | 3.44 |
| CCOc1ccccc1N1CCN(C(=O)c2cn(CC3CCCCC3)nn2)CC1 | -9.95 |
| CC(C)CN(C(=O)CSc1n[nH]c(-c2cccs2)n1)C1CCS(=O)(=O)C1 (stereo not drawn) | -2.69 |
| CC(=O)Nc1cccc(/C(C)=N/NC(=O)c2cc(-c3ccncc3)nc3ccccc23)c1 | -6.95 |
| Cn1ncc(Cl)c1C(=O)N/N=C/c1cccc(OC2CSC2)c1 | 8.77 |
| CN(CCNC(=O)C1CC(=O)N(c2ccc(F)c(Cl)c2)C1)Cc1ccccc1 (stereo not drawn) | -52.5 |
| N/C(=N\OC(=O)CCCc1ccccc1)c1cccc([N+](=O)[O-])c1 | -3.9 |
| CCOC(=O)C1CCN(C(=O)c2cc(OCC)c(OCC)c(OCC)c2)CC1 | -3.3 |
| O=C(COc1ccc2ccc(=O)oc2c1)NC1CCCC1 | 13.4 |
| O=C(NNC(=O)c1ccc(Cl)cc1Cl)c1ccncc1 | 17 |
| COc1cccc(/C=N/Nc2ncc(C(F)(F)F)cc2Cl)c1O | 36.1 |
| COc1ccc(-c2cc(=O)oc3cc(OC(=O)C4CCCCC4)c(Cl)cc23)cc1 | 11.2 |
| CN1CCN(c2ccc([N+](=O)[O-])cc2C(=O)c2ccc(Cl)cc2)CC1 | -67.4 |
| CCN1CCN(C2=C(NS(=O)(=O)c3ccc(Br)cc3)C(=O)c3ccccc3C2=O)CC1 | -61.5 |
| O=C(CN(C(=O)C1CSC(=O)C1)c1cccc(F)c1)NCc1ccc2c(c1)OCO2 (stereo not drawn) | -14.7 |
| Cc1ccc(OCC(=O)N2CCN(C(=O)c3cccs3)CC2)cc1 | -34.8 |
| O=C(NCCS(=O)(=O)N1CCN(c2ccc(F)cc2)CC1)C12CC3CC(CC(C3)C1)C2 | -10.5 |
| Cc1ccc(-n2c(SCC(=O)OC(C)C)nnc2-c2ccco2)cc1 | -37.7 |
| COc1ccc(S(=O)(=O)N2CCOC2CNC(=O)C(=O)NCc2ccncc2)cc1OC (stereo not drawn) | 10.3 |
| O=C(COc1ccc(S(=O)(=O)N2CCOCC2)cc1)N1CCOCC1 | 10.6 |
